Among the data in PubChem BioAssay are composite z-score and z-score values, retold here.

The nature of test [1]: small molecules captured by biotinylated probe aFSTL3 – biochemical, small-molecule microarray, fluorescence 635/667, stem cell growth factor project, primary screen (AID 1064).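 Note: measures binding of the biotinylated anti-FSTL3 antibody to printed compounds.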 Particulars: higher = more signal.
Test [2] can be described thus: binders from COS7 lysate, DM2A8 probe, primary screen, torsin A project, cell lysate, small-molecule microarray, fluorescence 635/667 (AID 1065). Particulars: higher = more signal, COS7 lysate expressing mutant human TOR1A.
Test [3] in a line: small molecules captured by biotinylated probe aFGF2 – biochemical, small-molecule microarray, fluorescence 635/667, stem cell growth factor project, primary screen (AID 1067).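 Note: measures binding of biotinylated aFGF2 protein to printed compounds on slides; z-score merges feature fluorescence and signal-to-noise across triplicate slides.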 Particulars: higher = more signal.
Test [4] is described as follows: small molecules captured by biotinylated probe aFGF10 – biochemical, small-molecule microarray, fluorescence 635/667, stem cell growth factor project, primary screen (AID 1071).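 Note: score merges 667 nm spot intensity and signal to noise from triplicate slides.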 Particulars: higher = more signal.
The target of test [5] is Neurogenic locus notch homolog protein 2 (Homo sapiens) (UniProt Q04721). As to the kind of experiment: small molecules binding Notch2 protein – biochemical, small-molecule microarray, 635 nm fluorescence, stem cell growth factors, primary screen (AID 1073). To be noted: higher = more signal.
Neurogenic locus notch homolog protein 2 (Homo sapiens), sequence (Q04721 whole entry, looked up, canonical isoform): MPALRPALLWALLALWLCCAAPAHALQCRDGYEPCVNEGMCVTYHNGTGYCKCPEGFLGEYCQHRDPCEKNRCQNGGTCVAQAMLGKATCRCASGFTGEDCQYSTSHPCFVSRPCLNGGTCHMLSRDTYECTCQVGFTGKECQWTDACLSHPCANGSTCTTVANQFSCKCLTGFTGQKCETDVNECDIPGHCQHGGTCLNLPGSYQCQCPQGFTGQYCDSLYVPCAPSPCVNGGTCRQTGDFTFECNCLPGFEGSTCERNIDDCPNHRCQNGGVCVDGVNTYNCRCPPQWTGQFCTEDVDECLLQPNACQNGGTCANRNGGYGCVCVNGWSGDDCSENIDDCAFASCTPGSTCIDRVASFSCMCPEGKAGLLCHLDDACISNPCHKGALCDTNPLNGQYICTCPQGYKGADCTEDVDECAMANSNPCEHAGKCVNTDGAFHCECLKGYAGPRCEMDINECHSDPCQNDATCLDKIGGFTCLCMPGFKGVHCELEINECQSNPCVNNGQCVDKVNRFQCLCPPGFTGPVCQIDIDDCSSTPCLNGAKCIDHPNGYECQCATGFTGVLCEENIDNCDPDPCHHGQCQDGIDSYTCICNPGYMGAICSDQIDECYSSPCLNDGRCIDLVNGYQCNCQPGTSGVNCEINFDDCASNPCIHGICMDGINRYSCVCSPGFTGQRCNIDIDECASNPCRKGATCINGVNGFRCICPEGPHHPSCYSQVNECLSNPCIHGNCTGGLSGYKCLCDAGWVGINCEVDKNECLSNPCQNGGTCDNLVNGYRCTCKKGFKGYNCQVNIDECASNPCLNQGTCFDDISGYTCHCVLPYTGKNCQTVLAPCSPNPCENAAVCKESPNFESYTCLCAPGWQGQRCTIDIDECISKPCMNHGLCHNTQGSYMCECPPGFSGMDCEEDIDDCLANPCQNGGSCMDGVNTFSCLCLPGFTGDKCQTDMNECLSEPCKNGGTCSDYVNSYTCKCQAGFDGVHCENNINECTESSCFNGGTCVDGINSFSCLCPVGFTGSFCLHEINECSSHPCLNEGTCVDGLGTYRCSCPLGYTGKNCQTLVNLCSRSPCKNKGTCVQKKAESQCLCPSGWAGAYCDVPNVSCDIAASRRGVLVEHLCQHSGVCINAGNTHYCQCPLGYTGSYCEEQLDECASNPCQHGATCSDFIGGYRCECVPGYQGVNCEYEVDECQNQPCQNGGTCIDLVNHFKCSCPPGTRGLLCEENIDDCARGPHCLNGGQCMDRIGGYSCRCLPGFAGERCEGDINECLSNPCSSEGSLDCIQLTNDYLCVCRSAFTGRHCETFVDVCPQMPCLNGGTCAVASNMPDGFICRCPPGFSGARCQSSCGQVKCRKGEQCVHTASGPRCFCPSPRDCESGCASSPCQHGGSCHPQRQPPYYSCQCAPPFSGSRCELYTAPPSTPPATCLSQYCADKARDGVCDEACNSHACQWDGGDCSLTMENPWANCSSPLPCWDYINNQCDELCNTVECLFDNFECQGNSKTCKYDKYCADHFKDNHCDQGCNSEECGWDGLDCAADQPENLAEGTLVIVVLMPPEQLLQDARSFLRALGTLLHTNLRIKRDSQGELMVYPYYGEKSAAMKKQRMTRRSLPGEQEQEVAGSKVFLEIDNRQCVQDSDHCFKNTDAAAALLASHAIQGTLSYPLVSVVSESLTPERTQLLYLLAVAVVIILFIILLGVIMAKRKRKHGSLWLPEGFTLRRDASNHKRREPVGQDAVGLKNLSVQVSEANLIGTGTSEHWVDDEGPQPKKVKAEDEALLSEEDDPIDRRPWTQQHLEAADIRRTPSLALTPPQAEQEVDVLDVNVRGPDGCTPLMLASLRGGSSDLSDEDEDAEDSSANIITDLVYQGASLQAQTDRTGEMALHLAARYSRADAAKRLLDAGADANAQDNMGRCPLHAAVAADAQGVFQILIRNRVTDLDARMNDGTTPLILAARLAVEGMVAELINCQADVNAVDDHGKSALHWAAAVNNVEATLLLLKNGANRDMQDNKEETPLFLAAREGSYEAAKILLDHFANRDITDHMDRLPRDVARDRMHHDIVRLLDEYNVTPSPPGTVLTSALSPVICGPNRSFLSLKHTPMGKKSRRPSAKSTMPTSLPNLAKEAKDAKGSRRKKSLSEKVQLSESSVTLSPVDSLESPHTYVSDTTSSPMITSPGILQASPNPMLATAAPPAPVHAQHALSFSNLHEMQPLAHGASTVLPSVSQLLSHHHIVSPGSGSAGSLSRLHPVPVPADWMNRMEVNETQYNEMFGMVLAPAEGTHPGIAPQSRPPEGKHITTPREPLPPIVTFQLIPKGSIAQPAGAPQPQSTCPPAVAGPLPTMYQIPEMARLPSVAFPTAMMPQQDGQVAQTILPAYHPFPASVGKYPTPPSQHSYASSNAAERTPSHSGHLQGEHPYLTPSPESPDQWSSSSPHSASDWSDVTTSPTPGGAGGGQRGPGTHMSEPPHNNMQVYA
Test [6] has as its target Pro-neuregulin-1, membrane-bound isoform (Homo sapiens) (UniProt Q02297). Put plainly: small molecules binding neuregulin-1 protein – biochemical, small-molecule microarray, fluorescence 635/667, psychiatric disease protein project, primary screen (AID 1075).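 Note: score combines 667 nm spot fluorescence with signal to noise.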 To be noted: NRG1 binding, 635 nm fluorescence, higher = more signal.
The subject of test [7] is Neuregulin-1 EGF-like domain. Put plainly: small molecules binding NRG1 EGF domain – biochemical, small-molecule microarray, 635 nm fluorescence, primary screen (AID 1081).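 Note: binding of the protein to compounds printed on small-molecule microarray slides.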 To be noted: higher = more signal.
Test [8] in a line: FRG1 expression reporter modulators in myotubes – cell-based, C2C12 myotubes, firefly/Renilla luciferase, luminescence, FRG1 inhibition for FSHD, primary screen (AID 1084). To be noted: FRG1 promoter luciferase, higher = more signal, called active from +8 up or from −8 down.
Test [9] in a line: small molecules captured by biotinylated probe aFST – biochemical, small-molecule microarray, fluorescence 635/667, stem cell growth factor project, primary screen (AID 1086).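 Note: score merges 667 nm fluorescence with signal-to-noise of each printed compound spot.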 Particulars: higher = more signal.
Test [10] is described as follows: binders of probe aHhip on microarray, primary screen, stem cell growth factor project, biochemical, small-molecule microarray, fluorescence 635/667 (AID 1087).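 Note: score merges spot fluorescence at 667nm with spot signal to noise ratio.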 Particulars: higher = more signal.
The subject of test [11] is PRMT1 (protein arginine N-methyltransferase 1). As to the kind of experiment: small molecules binding arginine methyltransferase PRMT1 – biochemical, small-molecule microarray, 635 nm fluorescence, primary screen (AID 1088).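 Note: binding of Prmt1 protein to compounds spotted on small-molecule microarray slides.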 Particulars: higher = more signal.
The nature of test [12]: growth effects on S. cerevisiae YJM789 – YJM789 clinical isolate, OD600, 24 h, basal, primary screen (AID 1089).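 Note: growth of clinical yeast isolate S. cerevisiae YJM 789 seeded 1000 cells per well; test concentration not given here.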 To be noted: higher = more signal, called active from +8 up or from −8 down.
The nature of test [13]: S. pombe growth modifiers, basal conditions – strain 972, OD600, 24 h, no modulator, primary screen (AID 1090).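 Note: basal condition with compound alone and no growth modifier present; test concentration not given here.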 Particulars: S. pombe 972 growth, higher = more signal, called active from +8 up or from −8 down.
A short description of test [14]: budding yeast growth modifiers under rapamycin – strain BY4716, OD600, 96 h, primary screen (AID 1091). Note: test concentration not given here. Particulars: S. cerevisiae BY4716 + rapamycin, higher = more signal, called active from +8 up or from −8 down.
Test [15] deals with Torsin-1A-interacting protein 2 (Homo sapiens) (UniProt Q8NFQ8). Put plainly: small molecules binding lysate-expressed LULL1 – cell lysate, human LULL1 lysate, 635/667 nm fluorescence, primary screen (AID 1092).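 Note: probe is lysate of COS7 cells overexpressing human LULL1; score merges per-feature 667 nm fluorescence with signal-to-noise.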 Particulars: small-molecule microarray, hLULL1 lysate binding, 635 nm fluorescence; higher = more signal.
Torsin-1A-interacting protein 2 (Homo sapiens), sequence (Q8NFQ8 whole entry, looked up): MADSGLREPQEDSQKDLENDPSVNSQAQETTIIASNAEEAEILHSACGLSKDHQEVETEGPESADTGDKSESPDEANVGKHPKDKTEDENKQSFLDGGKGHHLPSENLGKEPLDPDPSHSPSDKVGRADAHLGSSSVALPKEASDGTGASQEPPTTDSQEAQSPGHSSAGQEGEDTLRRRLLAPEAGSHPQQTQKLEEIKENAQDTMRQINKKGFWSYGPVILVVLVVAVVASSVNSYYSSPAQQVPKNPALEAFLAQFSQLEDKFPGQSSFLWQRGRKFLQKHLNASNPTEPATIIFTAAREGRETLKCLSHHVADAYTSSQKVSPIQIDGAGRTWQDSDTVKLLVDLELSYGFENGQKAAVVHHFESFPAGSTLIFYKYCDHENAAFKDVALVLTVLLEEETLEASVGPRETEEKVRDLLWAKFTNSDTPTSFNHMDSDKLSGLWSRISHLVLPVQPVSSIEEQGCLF
A short description of test [16]: optical density change of DRC41 E. coli – strain DRC41, OD650, 24 h, E. coli filamentation project, primary screen (AID 1093).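 Note: MC1000 strain lacking acrAB efflux and sulA so SOS filamentation is blocked; test concentration not given here.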 Particulars: E. coli DRC41 growth, higher = more signal, called active from +8 up or from −8 down.
A short description of test [17]: probe aLefty2 binding to arrayed compounds – biochemical, biotinylated probe, 635/667 nm fluorescence, primary screen (AID 1094).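 Note: score merges spot fluorescence near 667 nm with spot signal-to-noise ratio.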 To be noted: small-molecule microarray, higher = more signal.
The test system of test [18] is Noggin (protein binding on small-molecule microarray). Put plainly: small molecules binding Noggin protein – biochemical, 635/667 nm fluorescence, primary screen (AID 1095).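 Note: score merges 667 nm feature fluorescence with signal to noise over triplicate slides.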 To be noted: 635 nm fluorescence, higher = more signal.
Test [19] deals with Neurogenic locus notch homolog protein 3 (Homo sapiens) (UniProt Q9UM47). As to the kind of experiment: small molecules binding NOTCH3 protein – biochemical, 635/667 nm fluorescence, primary screen (AID 1096). Particulars: small-molecule microarray, 635 nm fluorescence, higher = more signal.
The nature of test [20]: probe aEGFR binding to arrayed compounds – biochemical, biotinylated probe, 635/667 nm fluorescence, primary screen (AID 1097).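 Note: probe is a biotinylated anti-EGFR antibody binding compounds printed on slides; score combines fluorescence near 667 nm and signal to noise of each spot.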 Particulars: small-molecule microarray, higher = more signal.

Activity calls are given as the source filed them.

Pro-neuregulin-1, membrane-bound isoform (Homo sapiens), sequence (Q02297 whole entry, looked up, the tested form may be a part, canonical isoform): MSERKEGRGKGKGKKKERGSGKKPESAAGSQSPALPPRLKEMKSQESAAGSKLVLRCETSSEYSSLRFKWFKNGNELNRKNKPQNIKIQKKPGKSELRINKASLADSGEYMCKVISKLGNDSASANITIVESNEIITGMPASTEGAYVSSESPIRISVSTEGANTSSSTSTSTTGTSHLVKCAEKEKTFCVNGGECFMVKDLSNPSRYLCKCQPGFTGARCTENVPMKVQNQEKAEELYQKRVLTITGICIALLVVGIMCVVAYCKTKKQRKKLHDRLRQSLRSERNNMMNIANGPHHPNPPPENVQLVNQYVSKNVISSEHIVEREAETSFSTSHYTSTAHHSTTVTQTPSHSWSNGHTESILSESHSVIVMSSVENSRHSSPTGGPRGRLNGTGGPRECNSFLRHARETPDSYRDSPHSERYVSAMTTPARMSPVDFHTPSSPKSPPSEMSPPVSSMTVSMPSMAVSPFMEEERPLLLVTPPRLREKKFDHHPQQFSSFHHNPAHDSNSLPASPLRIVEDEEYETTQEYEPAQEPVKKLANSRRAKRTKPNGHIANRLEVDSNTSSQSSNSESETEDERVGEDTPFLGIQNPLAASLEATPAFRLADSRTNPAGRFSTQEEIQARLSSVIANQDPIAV

Turning to `CN1C(=O)[C@]2(CCS(=O)(=O)c3ccccc3)N=C(c3ccc(OCCCO)cc3)O[C@@H]2c2ccccc21`, the composite z-score in test [1] was 0.511; in test [2], 0.485; in [3], -0.0984; in test [4], 0.255; in [5], 0.768; in test [6], 1.75. In addition, the composite z-score in test [7] is 1.41; in test [9] it was 0.135; in test [10], 0.238; in test [11] it was 1.54; in test [15], 3.41; in [17], -0.0271. In addition, the composite z-score in [18] was 0.804; in test [19], 1.12; in [20] it was -0.168. The z-score in test [8] is -0.34 (inactive); in test [12] it was 0.921 (inactive); in [13], -0.895 (inactive); in [14], 3.62 (inactive); in [16], -0.532 (inactive).
`C=CCNC(=O)[C@@H]1[C@H]2C(=O)O[C@H](c3ccccc3)[C@H](c3ccccc3)N2[C@H](c2ccccc2OCCO)[C@@]12C(=O)N(C(=O)OCCOC)c1ccc(C#CCCO)cc12`: the composite z-score in [1] is -0.0812; in test [2] it was 0.693; in [3] it was 0.0645; in test [4], 1.05; in test [5] it was 0.742; in test [6] it was 1.2. For the same molecule, the composite z-score in test [7] is 1.21; in test [9], -0.66; in test [10] it was 0.277; in test [11], 1.55; in test [15] it was 2.88; in test [17] it was -0.135. The composite z-score was 0.96 in [18], 1.08 in test [19] and 0.038 in [20]. The z-score is 0.0106 (inactive) in test [8]; 0.656 (inactive) in test [12]; 0.619 (inactive) in [13]; 3.69 (inactive) in [14]; -0.625 (inactive) in [16].
Regarding `N#Cc1ccc(C(O)C2C=CC3C(=O)NC(=O)C3N2Nc2ccccn2)cc1` (stereo not given), the composite z-score in test [1] is -0.0872; in [2] it was -0.013; in [3], -0.0692; in test [4], 0.311; in [5], 0.905; in [6] it was 1.41. For the same molecule, the composite z-score in test [7] was 0.511; in test [9], 0.12; in test [10] it was 0.113; in [11], 0.312; in [15], 1.4; in test [17] it was -0.147. In addition, the composite z-score in [18] is -0.14; in test [19] it was -0.124; in test [20], -0.0594. Moreover, the z-score was -0.0581 (inactive) in [8]; -1.4 (inactive) in test [12]; 0.811 (inactive) in [13]; -0.657 (inactive) in test [14]; -0.195 (inactive) in test [16].
Turning to `CC(C)(C)N1CC=CC23O[C@@H]4/C=C\CCCOC(=O)C4[C@H]2C(=O)N(CCCCCCO)[C@@H]3C1=O` (stereo not given in full), the composite z-score was 0.509 in [1]; -0.342 in test [2]; -0.208 in test [3]; -0.056 in test [4]; -1.12 in [5]; 1.1 in test [6]. In addition, the composite z-score was 0.781 in test [7]; -0.392 in test [9]; -0.0618 in [10]; -0.0574 in test [11]; 1.24 in test [15]; -0.302 in test [17]. Further, the composite z-score in test [18] is -1.19; in test [19], -0.052; in test [20], 0.252. For the same molecule, the z-score in test [8] was -1.09 (inactive); in test [12], -3.01 (inactive); in test [13], -0.927 (inactive); in [14], -0.624 (inactive); in [16], 1.42 (inactive).
For the molecule `CCC[C@@H]1C=C(C(=O)OCC)[C@H](c2ccccc2)N1S(=O)(=O)c1ccc(C)cc1`, the composite z-score in test [1] was 0.483; in [2], 0.379; in [3], 0.137; in [4] it was 0.88; in test [5] it was 1.66; in test [6], 1.09. Moreover, the composite z-score in [7] is 1.06; in test [9], 1.2; in [10], -0.105; in test [11], 1.57; in test [15] it was 0.352; in [17], 0.326. Also, the composite z-score turned out to be 0.0974 in test [18], 1.08 in test [19] and 0.21 in test [20]. Moreover, the z-score in test [8] was -1.56 (inactive); in [12], 0.73 (inactive); in test [13], 1.67 (inactive); in [14], 1.7 (inactive); in test [16], -0.209 (inactive).
